# The campaign covered roughly 48,000 compounds. About 13,000 (27%) showed an effect of 50% or more. This is one part of the list.
# Test system: Wolbachia pipientis
# Test: Anti-Wolbachia Cell-Based Screen
# Type: functional
# Parameters: scale not given: in the data most compounds retested in dose-response had high values
# Conditions: 5 µM
row,Compound,Percent Effect
1,Cc1nc(CN2CCCC(NCc3ccc4c(c3)CCO4)C2)no1 (centres undefined),109.8%
2,Cc1cccc(CN(Cc2ccccc2)Cc2nccs2)n1,-3.089%
3,COCCN1C(=O)[C@H]2CC[C@@H]1CN(C(=O)Cc1c(F)cccc1Cl)C2,-1.329%
4,COc1ccccc1-c1cc(NC(=O)CC2CCS(=O)(=O)C2)[nH]n1 (centres undefined),2.425%
5,Cc1cccc(C(C(=O)NC(C)(C)CN2CCCC2)N(C)C)c1 (centres undefined),106.7%
6,CCOC1CCCN(C(=O)c2cnc3c(cnn3C3CCCC3)c2)C1 (centres undefined),-8.504%
7,CC(C)C(NC(=O)N1CCN(c2ccc(Cl)cc2)CC1)C(=O)NC1CC1 (centres undefined),0.3878%
8,COc1ccccc1-c1noc(CNc2ccc(F)cc2OCCO)n1,0.4936%
9,Cc1nc(CCN)cc(N2CCC(O)(c3ccccc3)C2)n1 (centres undefined),-17.84%
10,O=C([C@@H]1CCO[C@@H]2CCN(CC3CCOCC3)C[C@H]21)N1CCCC1,-12.21%
11,CC1c2ncc(Cn3cncn3)n2CCN1C(=O)C1CCOCC1 (centres undefined),-2.006%
12,Cc1nnc(N2C[C@H]3OCC[C@H]3[C@H](C(=O)NCC3CC3)C2)s1.O=C(O)C(F)(F)F,-6.656%
13,CCOC(=O)[C@H]1[C@@H](O)C(=O)N(C)C12CCN(S(=O)(=O)CC)CC2,107.6%
14,COC[C@@]12CCC[C@@H]1CN(C(=O)COC1CCCC1)C2,116%
15,Cc1nc2cc(O)nn2c(C)c1CCC(=O)NCCc1nccn1C,84.09%
16,Cn1cccc1CN1CCC2(CCCN(C(=O)c3cccnc3)C2)CC1.O=C(O)C(F)(F)F.O=C(O)C(F)(F)F,3.692%
17,CCOCc1ncn2c1CN(S(=O)(=O)c1ccc(F)cc1)CC2,3.769%
18,CC(C)N1[C@H](Cn2cccn2)C[C@@H]2CN(Cc3ccoc3)CC[C@@H]21.O=C(O)C(F)(F)F.O=C(O)C(F)(F)F.O=C(O)C(F)(F)F,-17.46%
19,CN1CCCN(C[C@@H]2CN(c3nc(C(N)=O)cs3)C[C@@H]2CO)CC1,120.2%
20,CNc1nc(C2CCCN2)nc2c1CCN(S(=O)(=O)C1CCCCC1)C2.Cl (centres undefined),89.64%

row,Compound,Percent Effect
1,Cc1nc(C(=O)N2C[C@@H]3CN(S(C)(=O)=O)CCO[C@@H]3C2)cs1,-14.32%
2,CC(C)CCC(=O)N1CC[C@@H]2[C@H](CC1)N(S(C)(=O)=O)CCS2(=O)=O,94.59%
3,O=C(Cc1cnccn1)N1CCC(c2nccn2CC2CC2)CC1,-28.72%
4,CN(CC(F)(F)F)C(=O)CNC(=O)N1CCCC(N(C)C)C1 (centres undefined),95.13%
5,COCC(C)(C)NS(=O)(=O)C1CS(=O)(=O)c2ccccc21 (centres undefined),12.05%
6,CCC(CC)n1nc(C)cc1NC(=O)C1CCCO1 (centres undefined),0.9599%
7,Cc1cc(N2CCC(NC(=O)CCC3CCCO3)CC2)nc(C)n1 (centres undefined),7.946%
8,O=C1CN(C(=O)c2cc(Cl)ccc2F)c2ccncc2N1,-25.93%
9,Cn1nc2c(cc1=O)CN(Cc1nnc(C3CC3)o1)CC2,7.472%
10,Cc1ccc(C(=O)N(C)Cc2ccc(Br)o2)c(=O)[nH]1,131.8%
11,Cc1nn(C)c(C)c1C1CCCN1C(=O)CCNS(C)(=O)=O (centres undefined),101.1%
12,Cc1cc(C)cc(-c2cccc(CC3(C(=O)O)CCOCC3)c2)c1,-21.94%
13,O=C(Cn1cc(C(=O)O)ccc1=O)NCc1ccc(F)cc1Cl,11.66%
14,CC(C)n1cc(CN(C)C[C@@H]2CCCN3CCCC[C@H]23)cn1,12.76%
15,Cc1cnn(CC2CCCCN2C(=O)Cc2c(C)noc2C)c1 (centres undefined),117.3%
16,CCc1c(C)nn(CCNC(=O)c2cnn[nH]2)c1C,-18.26%
17,CC(C)OCc1ccc(CNC(=O)CC(F)(F)F)cc1,28.04%
18,CC(O)CN(CC(=O)NC1CCCCC1)c1ccccc1 (centres undefined),-11.54%
19,Cc1cnn(CC2CCCN2C(=O)Cc2c(C)noc2C)c1 (centres undefined),123.7%
20,CCS(=O)(=O)N1CC[C@@H]2[C@H](CC1)N(Cc1cccc(C)n1)CCS2(=O)=O.O=C(O)C(F)(F)F,-2.049%

row,Compound,Percent Effect
1,COc1c(C)cnc(CN2CCC(N(C)C(=O)C3CC3)CC2)c1C,110.7%
2,O=C(CSc1ccncc1)N1CCC2(CC1)c1ccccc1CC2O (centres undefined),-6.227%
3,CC(=O)c1ccc(OCC(=O)NC(C)CCc2ccco2)cc1 (centres undefined),-8.021%
4,O=C(NCc1cn2c(n1)CN(Cc1ccccn1)CC2)C1CCC1.O=C(O)C(F)(F)F.O=C(O)C(F)(F)F,-6.874%
5,COc1ncc(C(=O)NCc2ccc(Br)cc2)cn1,4.726%
6,CN(C1CCCCC1)S(=O)(=O)NC1CCCN(c2ncccn2)C1 (centres undefined),-0.1008%
7,COc1c(CNCc2ccc(CN3CCOCC3)cc2)c(C)nn1C,-11.29%
8,Cc1ccc(C(=O)N2CCc3ncnc(C)c3CC2)cc1F,4.805%
9,COCCCn1ccc(NC(=O)NCCc2cccnc2)n1,-2.122%
10,Cc1cnn(-c2cccc(N3CCN(c4cc(C)nc(C)n4)CC3)n2)c1,4.719%
11,O=C(NC1CCCN(c2ccc(OC(F)F)cc2)C1)c1c[nH]nn1 (centres undefined),-1.773%
12,COCc1nn(CC2CC2)c2c1CN(C(=O)c1ccno1)CC2,1.769%
13,CN1CCOCC12CCN(Cc1nccs1)CC2,7.326%
14,Cc1cc(C)n(C2CCCN(C(=O)Cc3csc(C)n3)C2)n1 (centres undefined),1.332%
15,COCCN(C)CCN1CC2(CCN(C(=O)C3CCOC3)CC2)OC1=O (centres undefined),-2.366%
16,COc1ccc(N2CCC(N3C[C@H](NC(C)=O)[C@@H](C(C)C)C3)CC2)cc1,0.1798%
17,Cc1ccc(NC2CCN(C(=O)Cc3cccs3)CC2)nn1,103.9%
18,COC(=O)N1CC[C@@]2(O)CCCC[C@H]2[C@@H]1c1ccc2c(c1)OCO2,122.6%
19,CC(C)S(=O)(=O)NCC1CCCN(C(=O)c2ccc3c(c2)OCCO3)C1 (centres undefined),-10.13%
